# The sample as a whole holds a higher share of the strongest signals than the screen did.
# Assays:
# Assay in all cases: glycan array binding signal (z-score within array); higher = stronger binding
# [1] = test system: Gal(b1-3)GlcNAc(b1-2)Man(a1-3)[Gal(b1-3)GlcNAc(b1-2)Man(a1-6)]Man(b1-4)GlcNAc(b1-4)GlcNAc; details: glycan notation: IUPAC condensed, linker removed
# Summary of the method: (§1)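 Glycan array data came from 3228 arrays in the Consortium for Functional Glycomics database, and only arrays with an available protein sequence were kept. Glycan names were put into IUPAC-condensed notation, and columns mapping to the same glycan were averaged. The binding signal is a within-array Z-score, averaged across arrays of one protein sequence run at different concentrations or buffers and across linkers. A negative Z-score can be read as non-binding.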
# Gal(b1-3)GlcNAc = details: glycan notation: IUPAC condensed, linker removed
# Summary of the method: as §1
# Gal(b1-3)Gal = details: glycan notation: IUPAC condensed, linker removed
# Summary of the method: as §1
# [2] = test system: Gal(b1-3)GlcNAc(b1-3)Gal(b1-4)GlcNAc; details: glycan notation: IUPAC condensed, linker removed
# Summary of the method: as §1
# [3] = test system: Gal(b1-3)[Fuc(a1-4)]GlcNAc(b1-3)Gal(b1-3)[Fuc(a1-4)]GlcNAc; details: glycan notation: IUPAC condensed, linker removed
# Summary of the method: as §1
# [4] = test system: Gal(b1-3)[Fuc(a1-4)]GlcNAc(b1-3)Gal(b1-4)GlcNAc; details: glycan notation: IUPAC condensed, linker removed
# Summary of the method: as §1
# [5] = test system: Gal(b1-3)GlcNAc(a1-6)Gal(b1-4)GlcNAc; details: glycan notation: IUPAC condensed, linker removed
# Summary of the method: as §1
# [6] = test system: Gal(b1-3)GlcNAc(b1-2)Man(a1-3)[Gal(b1-3)GlcNAc(b1-2)Man(a1-6)]Man(b1-4)GlcNAc(b1-4)[Fuc(a1-6)]GlcNAc; details: glycan notation: IUPAC condensed, linker removed
# Summary of the method: as §1
# [7] = test system: Gal(b1-3)GlcNAc(b1-3)Gal(b1-4)GlcNAc(b1-2)[Gal(b1-3)GlcNAc(b1-3)Gal(b1-4)GlcNAc(b1-6)]Man(a1-6)[Gal(b1-3)GlcNAc(b1-3)Gal(b1-4)GlcNAc(b1-2)Man(a1-3)]Man(b1-4)GlcNAc(b1-4)[Fuc(a1-6)]GlcNAc; details: glycan notation: IUPAC condensed, linker removed
# Summary of the method: as §1
# [8] = test system: Gal(b1-3)GlcNAc(b1-3)Gal(b1-4)Glc; details: glycan notation: IUPAC condensed, linker removed
# Summary of the method: as §1
# [9] = test system: Gal(b1-3)[Fuc(a1-4)]GlcNAc(b1-2)Man(a1-3)[Gal(b1-3)[Fuc(a1-4)]GlcNAc(b1-2)Man(a1-6)]Man(b1-4)GlcNAc(b1-4)[Fuc(a1-6)]GlcNAc; details: glycan notation: IUPAC condensed, linker removed
# Summary of the method: as §1
# [10] = test system: Gal(b1-3)GalNAc(b1-4)[Neu5Ac(a2-3)]Gal(b1-4)Glc; details: glycan notation: IUPAC condensed, linker removed
# Summary of the method: as §1
# [11] = test system: Gal(b1-3)GlcNAc(b1-2)Man(a1-3)[GlcNAc(b1-4)][Gal(b1-3)GlcNAc(b1-2)Man(a1-6)]Man(b1-4)GlcNAc(b1-4)GlcNAc; details: glycan notation: IUPAC condensed, linker removed
# Summary of the method: as §1
# [12] = test system: Gal(b1-3)[Fuc(a1-4)]GlcNAc(b1-3)Gal(b1-4)[Fuc(a1-3)]GlcNAc; details: glycan notation: IUPAC condensed, linker removed
# Summary of the method: as §1
# [13] = test system: Gal(b1-3)[Fuc(a1-4)]GlcNAc(b1-2)Man; details: glycan notation: IUPAC condensed, linker removed; mutation: R125K
# Summary of the method: as §1
# [14] = test system: Gal(b1-3)GlcNAc(b1-3)Gal(b1-4)GlcNAc(b1-6)[Gal(b1-3)GlcNAc(b1-3)]Gal(b1-4)Glc; details: glycan notation: IUPAC condensed, linker removed
# Summary of the method: as §1
# [15] = test system: Gal(b1-3)[Fuc(a1-4)]GlcNAc(b1-2)Man(a1-3)[Gal(b1-3)[Fuc(a1-4)]GlcNAc(b1-2)Man(a1-6)]Man(b1-4)GlcNAc(b1-4)GlcNAc; details: glycan notation: IUPAC condensed, linker removed
# Summary of the method: as §1
# [16] = test system: Gal(b1-3)GlcNAc(b1-3)GalNAc; details: glycan notation: IUPAC condensed, linker removed
# Summary of the method: as §1
# Gal(b1-3)GlcNAc6S = details: glycan notation: IUPAC condensed, linker removed
# Summary of the method: as §1
# [17] = test system: Gal(b1-3)GalNAc(b1-4)Gal(b1-4)Glc; details: glycan notation: IUPAC condensed, linker removed
# Summary of the method: as §1
# CHI3L1 (Homo sapiens), P36222, sequence (P36222 whole entry): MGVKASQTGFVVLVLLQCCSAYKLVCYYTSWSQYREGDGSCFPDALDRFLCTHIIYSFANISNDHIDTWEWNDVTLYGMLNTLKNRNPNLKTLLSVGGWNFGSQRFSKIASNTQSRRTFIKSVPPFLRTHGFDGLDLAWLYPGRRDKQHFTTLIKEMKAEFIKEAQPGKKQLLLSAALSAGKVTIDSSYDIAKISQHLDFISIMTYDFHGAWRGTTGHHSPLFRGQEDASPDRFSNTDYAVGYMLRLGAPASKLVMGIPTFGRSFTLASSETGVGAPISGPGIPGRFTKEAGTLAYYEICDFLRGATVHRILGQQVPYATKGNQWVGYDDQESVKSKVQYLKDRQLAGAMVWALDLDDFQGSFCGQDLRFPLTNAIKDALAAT
# Regenerating Gene IV (Homo sapiens), Q9BYZ8, sequence (Q9BYZ8 whole entry, looked up): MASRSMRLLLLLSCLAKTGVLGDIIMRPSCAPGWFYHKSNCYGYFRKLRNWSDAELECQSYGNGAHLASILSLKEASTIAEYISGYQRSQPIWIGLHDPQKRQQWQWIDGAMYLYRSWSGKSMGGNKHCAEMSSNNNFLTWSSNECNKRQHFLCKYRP
# Avaren (Actinomycete K97), sequence (chain, as listed by the source): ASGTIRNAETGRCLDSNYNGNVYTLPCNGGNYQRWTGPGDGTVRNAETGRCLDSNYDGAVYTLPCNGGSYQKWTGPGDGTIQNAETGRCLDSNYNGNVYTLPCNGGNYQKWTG
# C3b (Homo sapiens), P01024, sequence (P01024 23-667): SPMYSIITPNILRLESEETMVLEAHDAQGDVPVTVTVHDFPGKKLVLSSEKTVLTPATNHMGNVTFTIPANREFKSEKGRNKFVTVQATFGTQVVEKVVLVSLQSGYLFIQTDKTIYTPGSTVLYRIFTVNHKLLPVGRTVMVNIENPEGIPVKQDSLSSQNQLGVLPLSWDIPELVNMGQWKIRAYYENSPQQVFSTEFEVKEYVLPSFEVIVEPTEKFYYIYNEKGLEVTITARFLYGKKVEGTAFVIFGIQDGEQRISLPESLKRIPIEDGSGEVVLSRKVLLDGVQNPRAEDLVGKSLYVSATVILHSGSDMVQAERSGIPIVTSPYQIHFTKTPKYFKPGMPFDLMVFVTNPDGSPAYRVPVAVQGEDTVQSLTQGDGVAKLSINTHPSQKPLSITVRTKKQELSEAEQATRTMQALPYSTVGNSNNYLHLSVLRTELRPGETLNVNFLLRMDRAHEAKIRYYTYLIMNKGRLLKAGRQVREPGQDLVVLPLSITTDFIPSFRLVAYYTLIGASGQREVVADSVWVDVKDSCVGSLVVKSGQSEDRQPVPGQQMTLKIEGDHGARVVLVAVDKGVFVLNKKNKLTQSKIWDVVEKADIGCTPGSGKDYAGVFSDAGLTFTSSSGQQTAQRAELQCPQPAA
# PILRb (Mus musculus), Q2YSF2, sequence (Q2YSF2 entry or part of it): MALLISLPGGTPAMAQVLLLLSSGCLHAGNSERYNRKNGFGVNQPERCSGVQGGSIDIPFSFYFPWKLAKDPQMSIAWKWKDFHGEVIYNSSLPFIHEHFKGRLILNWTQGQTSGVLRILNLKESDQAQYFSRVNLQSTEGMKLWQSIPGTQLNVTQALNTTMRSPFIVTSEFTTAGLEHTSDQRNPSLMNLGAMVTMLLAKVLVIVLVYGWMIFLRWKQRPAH
# Aggrecan (Rattus norvegicus), NP_071526, sequence (chain, as listed by the source): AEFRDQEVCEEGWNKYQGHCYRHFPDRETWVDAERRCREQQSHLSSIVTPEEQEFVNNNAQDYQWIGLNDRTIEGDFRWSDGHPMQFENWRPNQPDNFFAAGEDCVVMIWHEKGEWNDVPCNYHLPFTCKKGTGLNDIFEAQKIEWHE
# 6RG (Lolium perenne), sequence (chain, as listed by the source): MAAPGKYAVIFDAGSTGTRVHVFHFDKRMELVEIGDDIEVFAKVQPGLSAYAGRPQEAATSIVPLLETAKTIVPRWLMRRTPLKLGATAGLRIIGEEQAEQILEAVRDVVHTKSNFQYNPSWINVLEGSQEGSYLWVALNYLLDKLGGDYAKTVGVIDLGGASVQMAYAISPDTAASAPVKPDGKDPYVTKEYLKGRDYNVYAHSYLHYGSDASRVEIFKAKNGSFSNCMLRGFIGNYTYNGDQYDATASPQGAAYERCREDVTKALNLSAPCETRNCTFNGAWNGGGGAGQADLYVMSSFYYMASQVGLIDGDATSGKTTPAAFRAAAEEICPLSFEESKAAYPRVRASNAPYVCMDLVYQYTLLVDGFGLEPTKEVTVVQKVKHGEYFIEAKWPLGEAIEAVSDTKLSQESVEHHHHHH
# PILRa (Mus musculus), Q2YSF3, sequence (Q2YSF3 entry or part of it): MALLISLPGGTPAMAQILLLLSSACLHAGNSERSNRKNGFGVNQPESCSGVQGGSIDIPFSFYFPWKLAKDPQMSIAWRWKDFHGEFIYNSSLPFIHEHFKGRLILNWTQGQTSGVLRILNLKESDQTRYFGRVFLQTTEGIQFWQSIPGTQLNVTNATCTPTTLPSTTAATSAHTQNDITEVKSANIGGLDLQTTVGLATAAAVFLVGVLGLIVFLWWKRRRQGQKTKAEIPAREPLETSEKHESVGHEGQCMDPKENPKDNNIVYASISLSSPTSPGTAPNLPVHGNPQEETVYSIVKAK
# Neurocan (Homo sapiens), O14594, sequence (O14594 other isoform, or with tags, fused parts or gaps): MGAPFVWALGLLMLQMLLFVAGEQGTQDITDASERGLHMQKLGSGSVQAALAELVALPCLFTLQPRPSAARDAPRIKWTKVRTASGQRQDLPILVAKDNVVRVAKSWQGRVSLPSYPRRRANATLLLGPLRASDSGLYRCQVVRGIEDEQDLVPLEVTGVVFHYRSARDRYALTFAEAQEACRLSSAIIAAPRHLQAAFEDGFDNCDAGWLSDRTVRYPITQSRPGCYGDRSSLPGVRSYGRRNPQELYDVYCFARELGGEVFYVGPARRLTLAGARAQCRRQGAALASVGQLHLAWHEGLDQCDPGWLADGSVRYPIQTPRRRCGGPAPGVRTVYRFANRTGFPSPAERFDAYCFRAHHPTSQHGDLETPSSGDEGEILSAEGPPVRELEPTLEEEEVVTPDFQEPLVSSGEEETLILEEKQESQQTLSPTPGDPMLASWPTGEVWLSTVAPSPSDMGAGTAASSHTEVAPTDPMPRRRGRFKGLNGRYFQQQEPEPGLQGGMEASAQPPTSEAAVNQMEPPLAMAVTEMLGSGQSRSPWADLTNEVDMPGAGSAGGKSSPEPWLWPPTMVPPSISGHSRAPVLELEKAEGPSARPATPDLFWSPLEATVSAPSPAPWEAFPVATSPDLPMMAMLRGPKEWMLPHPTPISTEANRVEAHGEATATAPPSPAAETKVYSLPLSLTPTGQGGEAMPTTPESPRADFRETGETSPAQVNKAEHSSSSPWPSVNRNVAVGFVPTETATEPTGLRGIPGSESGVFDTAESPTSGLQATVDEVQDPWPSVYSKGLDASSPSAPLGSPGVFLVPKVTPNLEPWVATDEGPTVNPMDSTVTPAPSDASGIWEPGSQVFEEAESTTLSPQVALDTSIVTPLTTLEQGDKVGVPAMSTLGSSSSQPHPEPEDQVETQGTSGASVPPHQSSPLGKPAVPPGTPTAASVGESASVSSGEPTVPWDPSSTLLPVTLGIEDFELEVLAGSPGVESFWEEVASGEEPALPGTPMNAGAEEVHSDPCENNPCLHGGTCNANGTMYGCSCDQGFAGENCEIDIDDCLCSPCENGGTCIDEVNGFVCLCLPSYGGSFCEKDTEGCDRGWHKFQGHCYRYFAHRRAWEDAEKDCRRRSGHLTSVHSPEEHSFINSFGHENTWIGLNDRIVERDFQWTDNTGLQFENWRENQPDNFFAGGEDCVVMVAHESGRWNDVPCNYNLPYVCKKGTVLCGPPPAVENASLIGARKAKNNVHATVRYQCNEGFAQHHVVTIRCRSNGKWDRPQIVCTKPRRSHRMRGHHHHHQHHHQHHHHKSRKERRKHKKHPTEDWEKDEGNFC
# wLAT-1A (Homo sapiens), Q01650, sequence (Q01650 whole entry): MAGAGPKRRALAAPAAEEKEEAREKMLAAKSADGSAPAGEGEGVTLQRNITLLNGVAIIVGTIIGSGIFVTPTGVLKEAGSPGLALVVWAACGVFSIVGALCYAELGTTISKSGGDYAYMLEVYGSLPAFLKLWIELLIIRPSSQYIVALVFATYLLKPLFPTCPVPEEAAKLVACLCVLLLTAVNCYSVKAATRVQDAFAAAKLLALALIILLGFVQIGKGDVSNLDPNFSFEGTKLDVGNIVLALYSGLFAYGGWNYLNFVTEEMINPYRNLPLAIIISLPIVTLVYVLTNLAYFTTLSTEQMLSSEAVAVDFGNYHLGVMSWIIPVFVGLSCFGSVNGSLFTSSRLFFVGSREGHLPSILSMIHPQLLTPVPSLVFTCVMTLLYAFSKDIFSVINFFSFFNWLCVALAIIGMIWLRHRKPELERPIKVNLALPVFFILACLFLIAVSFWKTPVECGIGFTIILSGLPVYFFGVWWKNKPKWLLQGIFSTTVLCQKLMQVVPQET
# SRLC (Mus musculus), Q8VIF6, sequence (Q8VIF6 other isoform, or with tags, fused parts or gaps): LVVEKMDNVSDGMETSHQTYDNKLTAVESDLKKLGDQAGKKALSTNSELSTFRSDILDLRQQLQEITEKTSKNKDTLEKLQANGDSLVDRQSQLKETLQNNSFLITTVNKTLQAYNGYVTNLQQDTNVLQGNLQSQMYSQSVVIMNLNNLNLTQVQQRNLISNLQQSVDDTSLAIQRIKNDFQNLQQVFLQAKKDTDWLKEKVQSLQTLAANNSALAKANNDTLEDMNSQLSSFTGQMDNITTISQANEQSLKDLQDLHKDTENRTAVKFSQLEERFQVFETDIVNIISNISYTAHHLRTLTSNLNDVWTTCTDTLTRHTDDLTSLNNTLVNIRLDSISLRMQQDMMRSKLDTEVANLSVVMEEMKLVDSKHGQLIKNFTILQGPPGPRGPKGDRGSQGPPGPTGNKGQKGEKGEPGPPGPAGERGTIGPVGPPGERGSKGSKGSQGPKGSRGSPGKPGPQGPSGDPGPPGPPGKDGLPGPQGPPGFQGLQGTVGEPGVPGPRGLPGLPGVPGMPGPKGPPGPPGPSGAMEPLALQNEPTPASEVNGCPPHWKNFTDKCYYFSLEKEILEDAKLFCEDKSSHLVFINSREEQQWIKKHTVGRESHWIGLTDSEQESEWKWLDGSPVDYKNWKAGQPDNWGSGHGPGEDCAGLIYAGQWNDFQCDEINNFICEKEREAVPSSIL
substance,measurement,setting,value
"PILRb (Mus musculus), Q2YSF2",glycan array binding signal (z-score),[1],0.611
same,glycan array binding signal (z-score),Gal(b1-3)GlcNAc,-0.113
"Regenerating Gene IV (Homo sapiens), Q9BYZ8",glycan array binding signal (z-score),Gal(b1-3)Gal,-0.546
same,glycan array binding signal (z-score),[2],-0.615
same,glycan array binding signal (z-score),[3],-0.411
same,glycan array binding signal (z-score),[4],-0.208
"Neurocan (Homo sapiens), O14594",glycan array binding signal (z-score),[5],-0.985
same,glycan array binding signal (z-score),[3],2.48
Avaren (Actinomycete K97),glycan array binding signal (z-score),[6],-0.081
same,glycan array binding signal (z-score),[7],1.97
same,glycan array binding signal (z-score),[8],0.952
same,glycan array binding signal (z-score),[9],1.53
MpAFP RI GFP (Marinomonas primoryensis),glycan array binding signal (z-score),[10],-0.54
same,glycan array binding signal (z-score),[11],1.37
same,glycan array binding signal (z-score),[9],2.74
same,glycan array binding signal (z-score),[12],-0.369
"Siglec-8 (Homo sapiens), Q9NYZ4",glycan array binding signal (z-score),[5],-0.162
same,glycan array binding signal (z-score),[7],0.166
same,glycan array binding signal (z-score),[13],0.797
"PILRa (Mus musculus), Q2YSF3",glycan array binding signal (z-score),[14],-0.146
same,glycan array binding signal (z-score),[15],0.063
"wLAT-1A (Homo sapiens), Q01650",glycan array binding signal (z-score),[10],-0.218
"SRLC (Mus musculus), Q8VIF6",glycan array binding signal (z-score),[12],4.49
"Aggrecan (Rattus norvegicus), NP_071526",glycan array binding signal (z-score),[8],0.002
same,glycan array binding signal (z-score),[3],0.137
"CHI3L1 (Homo sapiens), P36222",glycan array binding signal (z-score),[11],0.123
same,glycan array binding signal (z-score),[16],-0.129
same,glycan array binding signal (z-score),Gal(b1-3)GlcNAc6S,0.72
6RG (Lolium perenne),glycan array binding signal (z-score),[17],0.249
same,glycan array binding signal (z-score),[8],6.36
"C3b (Homo sapiens), P01024",glycan array binding signal (z-score),[17],-0.644
same,glycan array binding signal (z-score),[3],0.483
"HARE (Homo sapiens), Q8WWQ8",glycan array binding signal (z-score),Gal(b1-3)Gal,2.26
